Most compounds without a hit are left out; they make up all but 12% or so of the library.
SARS PLP yeast = blocks SARS-CoV papain-like protease in a yeast assay; actives 0.19% (n = 330,000); AID 485353; Potency, µM (top dose mostly 32.9 µM), inactives show at the top dose activity, positive = growth rescue, actives largely listed as activators; S. cerevisiae expressing SARS-CoV PLpro, growth rescue; calls by dose curve; also: 0% is about no effect; nearly all actives have a fitted effect of over 55% in size
Pf growth 96h = inhibits malaria parasite growth, 96 h; AID 504834; actives 6.9% (n = 320,000); Potency, µM (series often up to 28.7 µM), without a hit: top-dose activity change, negative = inhibition, actives largely listed as inhibitors; P. falciparum luciferase reporter growth, 96 h; also: % is scaled to controls: 0 for no effect and ±100 for the full control effect
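Compounds incubated with erythrocytes infected by luciferase-expressing P. falciparum (2% hematocrit, 0.05% parasitemia final) for 96 hours, 37 C in 5% CO2. Growth inhibition scored as decreased luciferase luminescence.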
AmpC inh detg = blocks E. coli AmpC beta-lactamase in detergent assay. P00811. AmpC hydrolysis of nitrocefin, absorbance 480 nm, 0.01% Triton. Potency, µM (doses to about 114 µM), for the others: at the highest dose activity change, negative = inhibition, most hits filed as inhibitors. actives 0.041% (n = 370,000). AID 485294;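 also: 0% = no-compound wells and -100% = no-enzyme wells; nearly all actives have a fitted effect of over 25% in size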
Target sequence (P00811 whole entry, looked up): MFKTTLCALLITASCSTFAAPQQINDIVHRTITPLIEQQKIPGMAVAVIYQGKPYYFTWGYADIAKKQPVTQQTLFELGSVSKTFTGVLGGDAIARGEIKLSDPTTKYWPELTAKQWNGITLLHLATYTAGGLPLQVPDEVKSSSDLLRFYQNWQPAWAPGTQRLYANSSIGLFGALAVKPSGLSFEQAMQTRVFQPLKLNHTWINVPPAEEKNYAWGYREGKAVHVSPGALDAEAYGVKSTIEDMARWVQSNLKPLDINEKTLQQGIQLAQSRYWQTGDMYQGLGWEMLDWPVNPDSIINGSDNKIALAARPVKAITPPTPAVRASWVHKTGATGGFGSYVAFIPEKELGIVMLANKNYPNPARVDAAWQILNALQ
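AmpC (5.3 nM in the dispensed reagent) in 20 mM phosphate pH 7.0 with 0.01% (detergent screen) or 0.0001% Triton X-100 was preincubated with compounds for 15 min at room temperature. Nitrocefin was then added from an 800 uM solution, and hydrolysis was followed at 480 nm.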
Pf growth 48h = inhibits P. falciparum growth in the first generation, 48 h. actives 5.9% (n = 310,000). P. falciparum luciferase growth in erythrocytes, 48 h. Potency, µM (series often up to 28.7 µM), for inactives: at the highest dose activity change, negative = inhibition, hits mostly inhibitors; also: % is scaled to controls: 0 for no effect and ±100 for the full control effect
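Luciferase-expressing P. falciparum in infected erythrocytes (2% hematocrit, 0.1% parasitemia final) in RPMI 1640/0.5% Albumax were exposed to compound for 48 hours at 37 C, 5% CO2; growth read as luminescence.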
AmpC no deterg = AmpC beta-lactamase inhibition without detergent. P00811. AmpC nitrocefin hydrolysis, absorbance 480 nm, 0.0001% Triton. Potency, µM (doses to about 57.1 µM), for the others: at the highest dose activity change, negative = inhibition, actives largely listed as inhibitors. actives 0.52% (n = 330,000). AID 485341;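 also: plate controls were no compound for no effect and no enzyme for full effect; nearly all actives have a fitted effect of over 20% in size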
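20 mM phosphate pH 7.0 + 0.01% (detergent screen) or 0.0001% Triton X-100; 5.3 nM AmpC reagent; cpd preinc 15 min RT; nitrocefin (800 uM stock) to start; A480 q20 s × 4 min; Activity was normalised to no-enzyme and no-compound control wells.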
Sm TGR block = inhibitors of Schistosoma mansoni thioredoxin glutathione reductase | Q962Y6 | purified TGR, DTNB reduction, TNB absorbance 405 nm | Potency, µM (top dose mostly 114 µM), for the others: at the top dose activity change, negative = inhibition, actives largely listed as inhibitors | actives 3% (n = 360,000); also: % is scaled to controls: 0 for no effect and ±100 for the full control effect; nearly all actives have a fitted effect of over 60% in size
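First, TGR (20 nM dispensed) and NADPH were mixed with compound. Second, a 15 min room-temperature incubation followed. Third, further NADPH and then DTNB were added to start the reaction. Finally, TNB absorbance was monitored kinetically.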
* hit, by the source's call; ? = inconclusive; · = no result given; [ ] = another dose, or the depositor's remark. Unless noted, calls follow the shape of the dose curve; as a rule, active = well fitted curve in the direction sought with a large enough effect; inconclusive = small, poorly fitted or top-dose-only effect, or another doubt; inactive = no such curve, though single readings can be large; an effect the other way counts as inactive or inconclusive. Potency is read from the fitted curve at half-maximal effect.

SMILES	SARS PLP yeast	Pf growth 96h	AmpC inh detg	Pf growth 48h	AmpC no deterg	Sm TGR block
O=C(NCCc1ccccc1)C(=O)c1c(-c2ccccc2)[nH]c2ccccc12	9.4%	5.22µM*	?	-29.1%	-47.6%	-13.8%
CCN1CCCC1CNC(=O)Cn1cnc2sc(C)c(S(=O)(=O)N3CCC(C)CC3)c2c1=O (centres undefined)	-21.4%	6.57µM*	1.2%	-1.6%	12.6%	-5.8%
Cc1ccccc1-c1cc(C(=O)NCc2cccc(Br)c2)n(CC2CC(c3cccnc3)=NO2)n1 (centres undefined)	-5.9%	·	·	·	7.1%	·
C=CCCCCCCCC(=O)OC	0.3%	6.3%	1.5%	?	-10.6%	50.1µM*
Cc1cc(OCC(=O)NCCCN2CCCC2=O)c2c(C)cc(=O)oc2c1	0.9%	?	0.0%	-29.1%	-3.1%	2.5%
Cc1ccc2cc(CNC(C)C)c(=O)[nH]c2c1	-0.5%	5.22µM*	-1.8%	·	-20.4%	0.5%[11.4 µM]
Nc1cc2c(cc1O)CCCC2	0.1%	?	-0.9%	?	-57.1%	39.8µM*
Cc1cc2oc(=O)cc(CN3CCCCC3)c2cc1C	1.4%	3.8%	3.7%	17.3%	-24.0%	-9.5%
Cc1cc(C)cc(NC(=O)C(c2ccccc2)N2CCN(CC(=O)NC3CC3)CC2)c1 (centres undefined)	3.0%	9.28µM*	6.4%	5.22µM*	155.4%	-20.3%
COC(=O)C1(C(F)(F)F)N=C2Sc3ccccc3N2C(N2CCOCC2)=N1 (centres undefined)	-7.7%	-59.7%	-20.2%	0.8%	0.316µM*	2.2%
CC(=O)Nc1ccc(OC(=O)c2cc3cc(Br)cc(Br)c3oc2=O)cc1	2.5%	13.3%	?	-18.4%	-23.3%	-2.6%
CN(c1ccccc1)c1nc(-n2ccnc2)nc(-n2ccnc2)n1	-9.7%	·	-8.8%	?	-2.8%	9.9%
CC(=O)N1c2ccc(S(=O)(=O)N3CCC(C(=O)Nc4cccc(C(F)(F)F)c4)CC3)cc2CC1C (centres undefined)	-3.6%	?	1.5%	?	26.4%	4.4%
CCc1cc2c(CN3CCN(CCO)CC3)cc(=O)oc2cc1O	7.5%	?	0.3%	13.1µM*	-8.3%	3.2%
COC(=O)/C=C/c1oc2ccccc2c1C	0.3%	12.5%	-1.5%	19.2%	-13.5%	1.1%
COc1ccc(OC)c(S(=O)(=O)CC(=O)c2cc3ccc(OC)cc3oc2=O)c1	1.0%	?	-4.3%	?	-47.1%	-31.1%
Cc1cc(NC(=O)c2ccccc2)ccc1NC(=O)Cc1ccccc1	0.4%	4.15µM*	?	-12.4%	-34.8%	-9.6%
Cc1ccc(OCCNC(=O)/C=C/c2ccco2)cc1C	-0.8%	-54.5%	-12.3%	14.5%	-20.3%	1.12µM*
COc1ccc(OC)c(-c2nc(CN3CCN(C(=O)c4ccco4)CC3)c(C)o2)c1	-4.9%	?	0.5%	?	89.0%	?
CCOC(=O)[C@@H]1[C@H]2COc3cc(OC)ccc3[C@@H]2N2C(=O)N(c3ccc(C(F)(F)F)cc3)C(=O)[C@]12C	-2.9%	11.7µM*	-12.6%	?	-5.0%	4.4%
COc1ccccc1CN(Cc1nc2ccccc2c(=O)[nH]1)C(=O)Nc1cccc(C)c1	-7.0%	9.28µM*	-7.7%	·	-21.3%	3.3%
COc1ccc(Cn2c(C(=O)O)c(CNCc3ccco3)c3ccc(C)cc32)cc1	·	·	13.5%	·	·	0.1%
CCN1C(C(=O)c2ccccc2)=C(OC(=O)C(C)C)c2ccccc2S1(=O)=O	·	·	15.6%	·	·	-28.8%
CCCC(c1nnnn1CS(=O)(=O)c1ccc(C)cc1)N1CCN(c2ccccc2)CC1 (centres undefined)	1.0%	0.0%	-12.9%	11.7µM*	-7.4%	0.9%
Cc1noc(C)c1S(=O)(=O)NCCN1CCN(c2ccccc2)CC1	·	11.7µM*	?	8.4%	·	0.0%
SMILES	SARS PLP yeast	Pf growth 96h	AmpC inh detg	Pf growth 48h	AmpC no deterg	Sm TGR block
COc1ccc2c(c1)c(CC(=O)NCc1cc([N+](=O)[O-])ccc1O)c(C)n2C(=O)c1ccc(Cl)cc1	5.8%	5.86µM*	7.1%	?	-38.4%	-24.7%
CCOC(=O)CN1C(=O)C(C)(C)Oc2ccc(C(=O)Nc3ccccc3OC)cc21	1.2%	-21.5%	-0.6%	?	44.5%	-16.4%
O=C(CSc1ncnc2nc[nH]c12)Nc1nnc(SCc2ccc(Cl)c(Cl)c2)s1	-0.2%	-5.3%	1.3%	-8.3%	?	·
CN1CCN(c2nc(-c3ccccc3)nc3c2oc2ccccc23)CC1	-1.8%	5.86µM*	-8.0%	?	-10.2%	0.0%
COc1ccccc1CNC(=O)Cn1c(-c2cccs2)cc2cc(F)ccc21	·	·	15.8%	·	·	-0.1%
O=C(Nc1cccc(C(F)(F)F)c1)c1ccc(Cn2cc(Br)cn2)o1	-10.6%	14.2%	?	31.0%	-20.9%	-23.5%
Cc1c(C(=O)N(Cc2ccc(N(C)C)cc2)CC2CCCO2)oc2ccc(Cl)cc12 (centres undefined)	·	·	14.8%	·	·	0.1%
COc1ccccc1OCCn1c(C(C)O)nc2ccccc21 (centres undefined)	-0.9%	·	1.1%	3.6%	-2.8%	-0.3%
C/C(CC(=O)Nc1ccc(C)c(Cl)c1)=N\NC(=O)c1ccccn1	-1.2%	19.1%	-3.9%	-3.2%	7.1%	-11.7%
CCOc1cccc2cc(C(=O)N3CC(C)OC(C)C3)c(=O)oc12 (centres undefined)	-2.2%	6.57µM*	?	5.4%	-6.7%	9.9%
COc1cc(/C=C(\C#N)c2nc3ccccc3[nH]2)cc(Br)c1OCc1ccc(F)cc1	-2.6%	2.08µM*	5.6%	3.7µM*	-30.3%	3.0%
Cc1ccc(C)c(Cn2c(=O)n(CCCC(=O)NCc3ccc4c(c3)OCO4)c(=O)c3sccc32)c1	·	·	-1.3%	·	·	-1.4%
COCCn1c(SCC(=O)Nc2cccc(OC)c2)nnc1-c1ccccc1	1.0%	2.33µM*	0.5%	-1.8%	-12.5%	0.8%
COC(=O)/C(C#N)=C/c1ccc(C)o1	0.6%	7.5%	0.7%	5.2%	-15.8%	8.7%
Fc1ccccc1-c1nc2ccccc2[nH]1	-5.7%	13.1µM*	-6.5%	5.4%	-4.6%	0.0%
